Screening results from PubChem.
POLB inh – qHTS Assay for Inhibitors of DNA Polymerase Beta; AID 485314, 2010; Potency, µM (series often up to 114 µM), usual class: inhibitors; Pol beta primer extension/strand displacement, fluorescence kinetic; 340,000 compounds, 1.3% hits
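Pol beta (10 nM) was preincubated with compound for 15 min at room temperature. The reaction was then started with 50 nM substrate and read immediately and after a further 10 min at room temperature.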
POLI inh – qHTS for Inhibitors of Polymerase Iota. Pol iota fluorescent replication assay, 10 min. Potency, µM (top dose mostly 115 µM), most hits filed as inhibitors. 390,000 compounds, 1% hits. AID 588590, 2011
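Fluorescent replication assay read twice, at 0 min and 10 min after adding 50 nM (final) substrate. Enzyme (10 nM) and compounds were first incubated 15 min at room temperature; enzyme-free buffer wells were negative controls.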
Pol eta inh – qHTS for Inhibitors of Polymerase Eta; DNA polymerase eta (Homo sapiens), Q9Y253; Potency, µM (top dose mostly 114 µM), hits mostly inhibitors; recombinant Pol eta, fluorescent DNA replication assay; 390,000 compounds, 1.2% hits
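Pol eta (10 nM) was preincubated with compounds for 15 min at room temperature, after which fluorescent replication substrate (50 nM final) was added to start the reaction. Fluorescence was read kinetically at 0 and 10 min.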
WRN helicase inh – qHTS for Inhibitors of WRN Helicase; WRN helicase unwinding, fluorescent forked duplex, kinetic; Potency, µM (top dose mostly 114 µM), actives largely listed as inhibitors; 360,000 compounds, 0.46% hits; AID 651768, 2012; further: nearly all actives have a fitted effect of over 55% in size
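Fluorescence dequenching readout, ex 525 nm/em 598 nm, kinetic mode: forked duplex DNA (100 nM final) with adjacent fluorophore and quencher unwound by WRN (20 nM final) with 2 mM ATP. Compound preincubation 15 min, room temperature.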
Pol kappa inh – qHTS for Inhibitors of Polymerase Kappa | AID 588579, 2011 | purified Pol kappa, fluorescent DNA synthesis assay, 10 min | 400,000 compounds, 0.53% hits | Potency, µM (top dose mostly 107 µM), actives largely listed as inhibitors | DNA polymerase kappa (Homo sapiens), Q9UBT6
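Here, compound and 10 nM enzyme are combined for 15 min at room temperature; adding 50 nM substrate (final) starts DNA synthesis, tracked by fluorescence at 0 and 10 min against buffer-only wells.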
FEN1 inh – qHTS Assay for the Inhibitors of Human Flap endonuclease 1 (FEN1); Recombinant FEN1 flap cleavage, fluorescence, 15 min; 390,000 compounds, 0.35% hits; Potency, µM (top dose mostly 114 µM), most hits filed as inhibitors; P39748; AID 588795, 2011; further: nearly all actives have a fitted effect of over 65% in size
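Compounds are tested as a concentration series against 10 nM FEN1; after a 15 min room-temperature preincubation, 50 nM substrate starts cleavage, with plate reads at 0 and 15 min. Normalized responses are fitted by a Hill equation.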
PGK validate – qHTS for inhibitors of Phosphogylcerate Kinase: Hit Validation Screen | shares compounds with Pol kappa inh | TbPGK coupled GAPDH assay, Kinase-Glo luminescence | Potency, µM (series often up to 57.5 µM), actives largely listed as inhibitors | 500 compounds, 79% hits | AID 686980, 2013; further: nearly all actives have a fitted effect of over 65% in size
POLI cherry-pick – qHTS for Inhibitors of Polymerase Iota: Confirmatory Assay for Cherry-picked Compounds; shares compounds with Pol kappa inh; 1,500 compounds, 77% hits; Potency, µM, hits mostly inhibitors; Pol iota primer extension, TAMRA/BHQ fluorescence
Each line names hits and unclear results; the compound was inactive in the other large screens (follow-up assays come after a bar, where shown). Shown are actives, neighbours in structure and some others; about 2.4% of the full set was active somewhere. The call rests on the fitted dose curve; in most records, active means well fitted curve in the direction sought with a large enough effect; inconclusive means small, poorly fitted or top-dose-only effect, or another doubt; inactive means no such curve, though single readings can be large; an effect the other way counts as inactive or inconclusive.

O=C1Nc2ccccc2C1=O	none (no result: POLB inh)
O=c1[nH]c2cc(Cl)c(O)cc2o1	none (no result: POLB inh, POLI inh, Pol eta inh, WRN helicase inh, FEN1 inh)
Cn1c(-c2ccc(N)cc2)nc2ccccc21	none
CN1CCN(c2ncc3nc(-c4ccc(Cl)cc4)c(=O)n(Cc4cccs4)c3n2)CC1	none (no result: POLB inh, POLI inh, Pol eta inh, WRN helicase inh, FEN1 inh)
CC1=C(/C=C/C(C)=C/C=C/C(C)=C/C(=O)O)C(C)(C)CCC1O (centres undefined)	none (no result: POLB inh, POLI inh, Pol eta inh, WRN helicase inh, FEN1 inh)
O=C(O)c1ccc(Cl)c(S(=O)(=O)N(Cc2ccccc2)c2ccccc2)c1	none
CC1=C(C(=O)Nc2cccnc2)C(c2cccc(O)c2)n2nc(SCc3ccccc3)nc2N1 (centres undefined)	POLI inh 79.4µM, Pol eta inh inconclusive (no result: WRN helicase inh) | POLI cherry-pick inconclusive
COc1ccccc1CNc1cc(-c2c(C)noc2C)ncn1	none (no result: POLB inh, POLI inh, Pol eta inh, WRN helicase inh, FEN1 inh)
Cc1[nH]n(-c2ccccc2)c(=O)c1C(C[N+](=O)[O-])c1ccc(Br)cc1 (centres undefined)	WRN helicase inh inconclusive
COc1ncc2nc(-c3cccs3)c(=O)n(CCc3ccccc3)c2n1	none (no result: POLB inh, POLI inh, Pol eta inh, WRN helicase inh, FEN1 inh)
COc1ccc(O)c(C(c2c(C)[nH][nH]c2=O)c2c(C)[nH][nH]c2=O)c1	POLB inh inconclusive | POLI cherry-pick inconclusive
COc1ccccc1NC(=O)c1cnc(SCC(=O)N2CCOCC2)n(C)c1=O	Pol eta inh inconclusive (no result: WRN helicase inh) | POLI cherry-pick inconclusive
CC(C)[C@H]1COCCS(=O)(=O)N1Cc1cccc([N+](=O)[O-])c1	POLI inh inconclusive, Pol kappa inh inconclusive (no result: POLB inh, Pol eta inh, WRN helicase inh)
Cc1ccsc1/C=N/Nc1nc(=O)[nH]nc1C	none | PGK validate 18µM
CCOc1cc(C(=O)Nc2cc3c(cc2N2CCCC2)n(C)c(=O)c(=O)n3C)cc(OCC)c1OCC	none (no result: WRN helicase inh)
CCOc1ccc(CCNC(=O)CCCn2nc(C)c3sc4ccccc4c3c2=O)cc1OCC	POLI inh inconclusive (no result: WRN helicase inh)
CCCCCCCCCCCC	none (no result: POLB inh, POLI inh, Pol eta inh, WRN helicase inh, FEN1 inh)
CCOc1ccc2nc(NC(=O)c3ccoc3C)sc2c1	POLI inh inconclusive | PGK validate 6.5µM
COc1ccc(-c2cc3nc(C)n(N)c(=O)c3s2)cc1	none | PGK validate 4.11µM
COc1ccc(NC(=O)C2=C(C)Nc3ncnn3C2c2ccc(O)cc2)cc1 (centres undefined)	none (no result: WRN helicase inh)
Fc1cccc(/C=N/Nc2nccnc2Cl)c1	none | PGK validate 16µM
CC1CCN(S(=O)(=O)c2ccc(NC(=O)c3ccccc3F)cc2)CC1	WRN helicase inh inconclusive
Cc1nc(SCC#N)c2c3c(sc2n1)CCC3	none
COc1ccc(CC(=O)NCC(c2cccs2)S(=O)(=O)c2ccc(Cl)cc2)cc1 (centres undefined)	POLB inh 7.9µM (no result: WRN helicase inh) | PGK validate 6.5µM
Cc1ccc(C(=O)OCC(=O)NC(C)c2ccccc2)s1 (centres undefined)	none (no result: POLB inh)
Cc1ccc(C(=O)O/N=C(\N)c2ccccn2)cc1	none | PGK validate 6.51µM
